In all, about 39,000 compounds went through this assay and about 1,500 (3.8%) were called active. What follows is part of a selection rich in actives, with near analogues and random picks from the rest.

For this assay, the system named is HSkMC (human skeletal muscle cells). Description: cytotoxicity call (relative viability < 0.9). As to conditions: 10 µM.
With `Cc1cc(C)n([C@@H](C)CN)n1`, the cytotoxicity call was “inactive”.

Turning to `C[C@H]1CN([C@@H](C)CO)C(=O)c2cc(NC(=O)Nc3ccc(F)cc3)ccc2O[C@@H]1CN(C)Cc1ccc(Cl)c(Cl)c1`, the cytotoxicity call was “inactive”.

With `O=C(C[C@H]1CC[C@H]2[C@@H](COC[C@H](O)CN2C(=O)c2cnccn2)O1)NCc1ccc(Oc2ccccc2)cc1`, the cytotoxicity call is “inactive”.

Turning to `CC(C)NC(=O)N(C)C[C@@H]1Oc2ccc(NS(=O)(=O)c3ccc(F)cc3)cc2CC(=O)N([C@H](C)CO)C[C@@H]1C`, the cytotoxicity call was “inactive”.

On to `CC(C)C(=O)NCc1nnnn1-c1ccccc1`, for which the cytotoxicity call is “inactive”.

For the compound `C[C@H](CO)N1C[C@H](C)[C@H](CN(C)CC2CCCCC2)Oc2ccc(NC(=O)Nc3ccc(F)cc3)cc2CC1=O`, the cytotoxicity call is “inactive”.

As to `C[C@H]1CN([C@@H](C)CO)C(=O)c2cccc(NC(=O)Nc3cccc4ccccc34)c2O[C@H]1CN(C)Cc1ccc(Cl)c(Cl)c1`, the cytotoxicity call is “inactive”.

Take `Cc1ccc(S(=O)(=O)Nc2ccc3c(c2)C(=O)N([C@H](C)CO)C[C@H](C)[C@H](CN(C)C(=O)Nc2cccc4ccccc24)OCCCC[C@H](C)O3)cc1`: the cytotoxicity call was “active”.

Regarding `COc1ccccc1C#Cc1ccc2c(c1)O[C@@H](CN(C)Cc1cccnc1)[C@@H](C)CN([C@H](C)CO)S2(=O)=O`, the cytotoxicity call was “inactive”.

For `COc1ccc(S(=O)(=O)Nc2ccc3c(c2)CC(=O)N([C@@H](C)CO)C[C@H](C)[C@@H](CN(C)Cc2ccc(-c4ccccc4)cc2)O3)cc1`, the cytotoxicity call was “inactive”.

For `C[C@@H]1CCCCO[C@H](CN(C)Cc2ccc3c(c2)OCO3)[C@H](C)CN([C@H](C)CO)C(=O)c2cc(NC(=O)Nc3ccc(C(F)(F)F)cc3)ccc2O1`, the cytotoxicity call was “active”.

As for `O=C1[C@@H]2[C@H](C(=O)N1c1ccccc1)C13COC[C@H](c4ccccc4)N1C(=O)C2(C(=O)NCc1ccccc1)O3` (some centres not stated), the cytotoxicity call was “inactive”.

For the compound `C[C@@H]1CCCCO[C@@H](CN(C)Cc2ccc(C(F)(F)F)cc2)[C@@H](C)CN([C@H](C)CO)C(=O)c2cc(NC(=O)Nc3ccccc3)ccc2O1`, the cytotoxicity call was “inactive”.

With `Cc1cc(C)c2c(c1)[C@@H](N(Cc1cc(C(F)(F)F)cc(C(F)(F)F)c1)c1nnn(C)n1)CCCN2C[C@H]1CC[C@H](C(=O)O)CC1`, the cytotoxicity call was “active”.

On to `O=S(=O)(NCC[C@@H]1CC[C@H](NS(=O)(=O)c2cccc(Cl)c2)[C@@H](CO)O1)c1cccc(F)c1`, for which the cytotoxicity call is “inactive”.

Regarding `CC(C)NC(=O)N[C@@H]1C=C[C@@H](CC(=O)O)O[C@@H]1CO`, the cytotoxicity call is “inactive”.

`C[C@H]1CN([C@@H](C)CO)C(=O)Cc2cc(NC(=O)Nc3ccc(Cl)c(Cl)c3)ccc2O[C@H]1CN(C)S(=O)(=O)c1ccc(Oc2ccccc2)cc1`: the cytotoxicity call was “inactive”.

In the case of `C[C@@H]1CCCCO[C@@H](CN(C)Cc2ccc(C(F)(F)F)cc2)[C@@H](C)CN([C@@H](C)CO)C(=O)c2cc(NS(=O)(=O)c3ccc(Cl)cc3)ccc2O1`, the cytotoxicity call was “inactive”.

For `COCC#Cc1ccc2c(c1)O[C@H](CN(C)S(=O)(=O)c1ccc(OC)cc1)[C@H](C)CN([C@@H](C)CO)S2(=O)=O`, the cytotoxicity call is “inactive”.

On to `CC(C)NC(=O)N(C)C[C@@H]1OCCCC[C@H](C)Oc2ccc(NC(=O)C3CCCCC3)cc2C(=O)N([C@H](C)CO)C[C@@H]1C`, for which the cytotoxicity call is “inactive”.

For `C[C@H](CO)N1C[C@H](C)[C@H](CN(C)Cc2ccc(Cl)c(Cl)c2)OCCCC[C@H](C)Oc2ccc(NC(=O)c3ccccc3)cc2C1=O`, the cytotoxicity call was “inactive”.

With `Cc1noc(C)c1S(=O)(=O)Nc1ccc2c(c1)C(=O)N([C@@H](C)CO)C[C@H](C)[C@H](CN(C)Cc1ccc(Cl)c(Cl)c1)OCCCC[C@@H](C)O2`, the cytotoxicity call is “inactive”.

On to `CNCC1CCOCC1`, for which the cytotoxicity call is “inactive”.

As to `C[C@@H]1CCCCO[C@@H](CN(C)C(=O)CCC(F)(F)F)[C@H](C)CN([C@H](C)CO)C(=O)c2cc(NC(=O)c3ccccc3)ccc2O1`, the cytotoxicity call is “inactive”.

`C[C@H](CO)N1C[C@H](C)[C@@H](CN(C)Cc2ccc(Cl)c(Cl)c2)Oc2ccc(NC(=O)Nc3ccc4c(c3)OCO4)cc2CC1=O`: the cytotoxicity call was “active”.

For `Cc1ccc(S(=O)(=O)Nc2ccc3c(c2)CC(=O)N([C@@H](C)CO)C[C@@H](C)[C@@H](CN(C)Cc2ccc(C(F)(F)F)cc2)O3)cc1`, the cytotoxicity call was “active”.

For `C[C@H](CO)N1C[C@H](C)[C@H](CN(C)Cc2ccc(C(=O)O)cc2)OCCCC[C@H](C)Oc2ccc(NC(=O)C3CCCCC3)cc2C1=O`, the cytotoxicity call is “inactive”.

In the case of `Cc1noc(C)c1S(=O)(=O)N(C)C[C@@H]1Oc2ccc(NC(=O)C3CC3)cc2CC(=O)N([C@H](C)CO)C[C@@H]1C`, the cytotoxicity call is “inactive”.

For the compound `CC(C)NC(=O)Nc1cccc2c1O[C@@H](CN(C)S(=O)(=O)c1ccccc1)[C@H](C)CN([C@H](C)CO)C2=O`, the cytotoxicity call is “inactive”.

With `Cc1noc(C)c1NC(=O)Nc1ccc2c(c1)CC(=O)N([C@H](C)CO)C[C@@H](C)[C@H](CN(C)S(=O)(=O)c1cccs1)O2`, the cytotoxicity call was “inactive”.

Regarding `C[C@@H]1CN([C@@H](C)CO)C(=O)Cc2cc(NC(=O)CCCCCC(=O)Nc3ccccc3N)ccc2O[C@H]1CN(C)Cc1ccccc1`, the cytotoxicity call is “inactive”.

Consider `C[C@@H]1CCCCO[C@@H](CN(C)Cc2ccc(C(F)(F)F)cc2)[C@@H](C)CN([C@H](C)CO)C(=O)c2cc(NS(=O)(=O)c3ccccc3)ccc2O1`, for which the cytotoxicity call is “inactive”.

For the compound `C[C@@H]1CCCCO[C@@H](CN(C)C(=O)Nc2cccc3ccccc23)[C@@H](C)CN([C@H](C)CO)C(=O)c2cc(NS(=O)(=O)c3ccc(F)cc3)ccc2O1`, the cytotoxicity call was “inactive”.

Consider `C[C@@H]1CN([C@@H](C)CO)C(=O)Cc2cc(NC(=O)C3CCCCC3)ccc2O[C@H]1CN(C)Cc1ccc(Cl)c(Cl)c1`, for which the cytotoxicity call was “inactive”.

Take `COc1ccc(S(=O)(=O)Nc2ccc3c(c2)C(=O)N([C@@H](C)CO)C[C@@H](C)[C@H](CN(C)S(C)(=O)=O)O3)cc1`: the cytotoxicity call was “inactive”.

Consider `CC(C)(C)c1cc(NC(=O)Nc2ccc(-c3cn4c(n3)sc3cc(OCCN5CCOCC5)ccc34)cc2)no1`, for which the cytotoxicity call was “active”.

As for `CC[C@H]1CN(C)N1C(=O)[C@@H]1CCCO1`, the cytotoxicity call is “inactive”.

Regarding `C[C@@H]1CN([C@H](C)CO)C(=O)c2cc(NC(=O)NC3CCCCC3)ccc2O[C@@H](C)CCCCO[C@H]1CN(C)S(=O)(=O)c1cccs1`, the cytotoxicity call was “inactive”.

With `C[C@H](CO)N1C[C@H](C)[C@@H](CN(C)Cc2ccc(C(F)(F)F)cc2)Oc2ccc(NC(=O)Nc3ccccc3)cc2CC1=O`, the cytotoxicity call was “inactive”.

The values above are taken from the antibiotic and cytotoxicity screens of Wong et al. (2023).
